In the library only some 2.3% were active in any assay of this set; here they are far more common.
BCLXL inh: inhibitors of human Bcl-xL, primary screen, biochemical, fluorescence polarization, HTS; Bcl-2-like protein 1 (Homo sapiens), Q07817; GST-Bcl-xL / FITC-Bim BH3 peptide fluorescence polarization; inhibition, % at 10.9 µM; 320,000 tested, 0.7% active; AID 2129, 2009;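 active = inhibition above the mean of all tested compounds plus 3 SD, cutoff set per campaign, cut at about 30% in these data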;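 note: inhibitors lower millipolarization by displacing the labeled peptide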
Target sequence (Q07817 whole entry, looked up): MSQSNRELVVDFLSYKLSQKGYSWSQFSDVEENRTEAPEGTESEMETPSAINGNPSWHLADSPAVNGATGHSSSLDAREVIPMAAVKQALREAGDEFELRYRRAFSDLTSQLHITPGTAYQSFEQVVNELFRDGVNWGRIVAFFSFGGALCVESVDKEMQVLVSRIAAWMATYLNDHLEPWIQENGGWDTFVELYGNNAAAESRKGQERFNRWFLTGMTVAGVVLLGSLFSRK
Mcl-1 Bim block: inhibitors of Bim peptide binding to Mcl-1, primary screen, biochemical, bead-based flow cytometry, multiplex; Induced myeloid leukemia cell differentiation protein Mcl-1 (Homo sapiens), Q07820; Bim peptide-Mcl-1 binding; inhibition, % at 10 µM; 190,000 tested, 0.1% active; AID 1009, 2008; in the data active = inhibition above about 40%
Mcl1-Noxa inh: Mcl-1/Noxa binding inhibitors, primary screen, biochemical, TR-FRET, 1536-well; inhibition, % at 21.7 µM; TR-FRET Mcl-1/Noxa peptide binding, 2 h; 220,000 tested, 1.5% active;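 active = compounds that cut the protein-peptide binding signal by more than 50% relative to plate controls in a single-dose test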;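 note: His-tagged Mcl-1 with rhodamine Noxa BH3 peptide and terbium anti-His antibody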
Mcl1 Bid PPI: Mcl-1/Bid binding inhibitors, primary screen, biochemical, TR-FRET, 1536-well. TR-FRET Mcl-1/Bid-Dy647 peptide binding. inhibition, % at 21.7 µM. 220,000 tested, 0.97% active. AID 1021, 2008;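 active = compounds that cut the binding signal by more than half at the single screening dose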;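 note: His-tagged Mcl-1 with europium anti-His antibody binding Bid BH3 peptide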
GLD-1 RNA inh: GLD-1/TGE RNA complex disruptors, primary screen, biochemical, fluorescence polarization | Female germline-specific tumor suppressor gld-1 (Caenorhabditis elegans), Q17339 | purified GLD-1 + fluorescein TGE RNA | inhibition, % at 5.96 µM | 320,000 tested, 0.44% active | AID 2280, 2010;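 active = percent inhibition above a per-plate cutoff, the plate mean of test compounds plus 3 SD, cut at about 30% in these data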
Target sequence (Q17339 whole entry, looked up): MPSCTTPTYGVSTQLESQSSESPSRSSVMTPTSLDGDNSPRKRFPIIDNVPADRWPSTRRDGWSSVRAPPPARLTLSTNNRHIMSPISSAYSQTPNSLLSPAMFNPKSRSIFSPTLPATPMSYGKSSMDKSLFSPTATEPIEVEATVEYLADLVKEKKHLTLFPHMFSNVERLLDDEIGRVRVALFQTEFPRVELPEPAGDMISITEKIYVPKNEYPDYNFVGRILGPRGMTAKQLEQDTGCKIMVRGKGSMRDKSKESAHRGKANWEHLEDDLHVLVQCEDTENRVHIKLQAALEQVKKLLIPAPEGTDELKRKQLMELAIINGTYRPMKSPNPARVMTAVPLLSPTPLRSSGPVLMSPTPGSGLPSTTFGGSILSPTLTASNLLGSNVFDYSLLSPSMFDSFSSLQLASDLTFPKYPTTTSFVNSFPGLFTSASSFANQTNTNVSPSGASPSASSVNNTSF
MCL1-BIM inh: inhibitors of MCL1 binding to BIM-BH3, primary screen, biochemical, fluorescence polarization; 320,000 tested, 0.68% active; GST-MCL1 / FITC-Bim-BH3 fluorescence polarization; inhibition, % at 10.9 µM;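 active = inhibition above the mean inhibition of all tested compounds plus 3 SD, set per campaign, cut at about 40% in these data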;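 note: higher means more loss of mP so more displacement of Bim peptide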
Of the large screens only hits and unclear results are named; the others gave an inactive call.

COc1cc(CNCc2ccc(SC)cc2)cc(OC)c1	Mcl1 Bid PPI 51
O=C(O)CCN1C(=O)/C(=C/c2ccc(-c3nc4ccccc4s3)o2)SC1=S	Mcl1-Noxa inh 104, Mcl1 Bid PPI 94
Cc1occc1C(=O)NNC(=O)Nc1ccc([N+](=O)[O-])cc1	Mcl1 Bid PPI 82
COc1cc(Cl)c(C)cc1NC(=O)CN1CCN(C(=O)C2CC2)CC1	none (no result: Mcl-1 Bim block, Mcl1-Noxa inh, Mcl1 Bid PPI)
CC1(C)CC(=O)C/C(=N/NC(=O)COc2ccc(Cl)cc2Cl)C1	none (no result: Mcl-1 Bim block)
CCOc1ccc(N2CC(O)=C(c3nc4ccccc4c(=O)[nH]3)C2=N)cc1	Mcl1 Bid PPI 56.8
Cc1ccc(NS(=O)(=O)c2c(C)[nH]c(C)c2C(=O)N2CCCCC2)cc1F	none (no result: Mcl-1 Bim block, Mcl1-Noxa inh, Mcl1 Bid PPI)
O=C(CSc1ccsc1[N+](=O)[O-])Nc1cccc(F)c1	Mcl1-Noxa inh 98 (no result: BCLXL inh, GLD-1 RNA inh, MCL1-BIM inh)
COC(=O)/C(C(C)=O)=C(/C=C/C=C/N(C)C)N(C)C	none
COc1ccc(C2NC(=O)NC(O)(C(F)(F)F)C2C(=O)c2ccc(F)cc2)cc1 (centres undefined)	none
Cc1ccc(O)c(NC2=C(Cl)C(=O)N(Cc3ccccc3)C2=O)c1	Mcl1-Noxa inh 87.7, Mcl1 Bid PPI 56.2 (no result: BCLXL inh, GLD-1 RNA inh, MCL1-BIM inh)
CCOc1ccc(C=Nc2cccc3ncccc23)cc1	none
CCOC(=O)C(Cc1ccccc1)C(=O)Nc1ccc(N(CC)CC)cc1 (centres undefined)	Mcl1-Noxa inh 59.8
COc1ccc(C(=O)c2ccc(OC)c(Br)c2)cc1Br	none
Cc1ccc(N=Nc2ccc(O)c3ncccc23)cc1C	none
CN(C)c1ccc(N=C/C=C2\N(C)c3ccccc3C2(C)C)cc1	Mcl1-Noxa inh 71
Cc1ccc(C(=O)N/N=C(/CC(=O)c2cccs2)C(F)(F)F)cc1	none
Cc1cc(C)c2c(c1)[C@@H]1C=CC[C@@H]1[C@H](c1ccc(S(=O)(=O)N3CCOCC3)cc1)N2	Mcl1-Noxa inh 67
S=c1[nH]nc(-c2cccc(Cl)c2)n1CCN1CCCCC1	Mcl1 Bid PPI 95
COC(=O)C1=C(C)OC(N)=C(C#N)C1c1ccco1 (centres undefined)	none
N#Cc1cccc(C(=O)Nc2ccc(S(=O)(=O)Nc3nccs3)cc2)c1	none (no result: BCLXL inh, Mcl-1 Bim block, Mcl1-Noxa inh, Mcl1 Bid PPI, MCL1-BIM inh)
O=C(O)c1ccc(-c2ccc(/C=C3\NC(=O)N(Cc4ccc(Cl)cc4)C3=O)o2)cc1Cl	Mcl1-Noxa inh 56 (no result: BCLXL inh, GLD-1 RNA inh, MCL1-BIM inh)
CN(C)c1ccc(CC2C(=O)Nc3ccccc32)cc1 (centres undefined)	BCLXL inh 45.8 (no result: Mcl-1 Bim block)
O=C(CN1C(=O)NC2(CCCC2)C1=O)NNC(=O)c1ccc(Cl)cc1	none (no result: Mcl-1 Bim block, Mcl1-Noxa inh, Mcl1 Bid PPI)
Nc1ncnc2nc(SCC(=O)Nc3ccccc3F)[nH]c12	none (no result: Mcl-1 Bim block, Mcl1-Noxa inh, Mcl1 Bid PPI)
C[N+](C)(C)c1ccc(/C=N/Nc2nc(Cl)c(C#N)c(Cl)c2Cl)cc1	Mcl1 Bid PPI 90.8
O=C(O)c1ccc2c(=O)n3c(nc2c1)/C(=C/c1ccc(C(F)(F)F)cc1)CC3	none (no result: Mcl-1 Bim block, Mcl1-Noxa inh, Mcl1 Bid PPI)
COCCN(C(=O)c1cc2c(s1)CCCCC2)c1c(N)n(Cc2ccccc2)c(=O)[nH]c1=O	none (no result: Mcl-1 Bim block, Mcl1-Noxa inh, Mcl1 Bid PPI)
Cc1ccc(NC(=O)Cn2cccc2)cc1C	none
CC(=O)c1cccc(S(=O)(=O)Nc2cccnc2)c1	none (no result: Mcl-1 Bim block, Mcl1-Noxa inh, Mcl1 Bid PPI)
Nc1ccc2nc(-c3ccc(Cl)cc3)[nH]c2c1	Mcl1-Noxa inh 85
CC(=O)c1ccccc1NC(=O)COC(=O)/C(=C/c1ccccc1)n1nnnc1C	none (no result: Mcl-1 Bim block, Mcl1-Noxa inh, Mcl1 Bid PPI)
COc1ccc(C(=O)NCC(=O)OCc2nc(N)nc(Nc3ccccc3C)n2)cc1	none (no result: Mcl-1 Bim block, Mcl1-Noxa inh, Mcl1 Bid PPI)
COc1ccc(Nc2ncc3c(n2)CC(c2ccc(C)cc2)CC3=O)cc1 (centres undefined)	none
C/C=C/C(=O)Nc1cccc(C2=NOC3(C2)C[C@@H](C(N)=O)N(C(=O)c2cc([N+](=O)[O-])cc([N+](=O)[O-])c2C)C3)c1 (some centres undefined)	none (no result: Mcl-1 Bim block)
C=C(C)C(=O)Nc1cccc(C2=NOC3(C2)C[C@H](C(N)=O)N(C(=O)c2ccccc2)C3)c1 (some centres undefined)	Mcl1-Noxa inh 61 (no result: Mcl-1 Bim block)
CC(C)(C)C(=O)Nc1ccc(N2CCCC2)cc1	Mcl1-Noxa inh 56
Cc1ccc2nc(/C(C#N)=C\c3ccc(Oc4ccc(C(F)(F)F)cc4[N+](=O)[O-])cc3)[nH]c2c1	Mcl1-Noxa inh 51.4
CCOC(=O)c1snc(-c2ccc(F)cc2)c1N	Mcl-1 Bim block 66
N=c1c(C(=O)NCc2ccccc2)cc2c(=O)n3ccccc3nc2n1Cc1ccco1	Mcl1-Noxa inh 58
CN(C)c1ncnc2c1NC1=C(S2)C(=NCCCC(=O)O)CC(C)(C)C1	BCLXL inh 32.3
O=C1NC(c2ccc(-c3ccccc3[N+](=O)[O-])o2)C(C(=O)c2ccc(F)cc2)C(O)(C(F)(F)F)N1 (centres undefined)	Mcl1-Noxa inh 55
CCN(CC)C(=O)CN1CCN(c2ncccn2)CC1	Mcl1 Bid PPI 56
CC(C)NC(=O)c1ccc2c(c1)N(CC(=O)Nc1ccccc1F)C(=O)C(C)(C)O2	none (no result: Mcl-1 Bim block, Mcl1-Noxa inh, Mcl1 Bid PPI)
CCN(CC)c1ccc(NC(=O)CN2CCN(CC(=O)Nc3ccccc3OC)CC2)cc1	none (no result: Mcl-1 Bim block, Mcl1-Noxa inh, Mcl1 Bid PPI)
COc1cc([N+](=O)[O-])ccc1NC(=S)Nn1cnnc1	BCLXL inh 36 (no result: Mcl-1 Bim block, Mcl1-Noxa inh, Mcl1 Bid PPI)
CC1(C)Cc2c(c(-c3ccccc3)[nH]c(=O)c2C#N)CS1	none
O=C(Nc1ccccc1)Nc1ccc2ncoc2c1	Mcl-1 Bim block 91.0
Cc1ccc2scc(CN3CCCC3)c2c1	none (no result: Mcl-1 Bim block, Mcl1-Noxa inh, Mcl1 Bid PPI)
O=C(CN1CCN(CCN2C(=O)c3cccc4cccc(c34)C2=O)CC1)c1ccc(Cl)cc1	none (no result: BCLXL inh, GLD-1 RNA inh, MCL1-BIM inh)
O=C(NNc1cccc(Cl)n1)Nc1ccccc1	none
CC(C)(C)OC(=O)N[C@H](/C=C/c1ccccc1)C(=O)OC(C)(C)C	none (no result: Mcl-1 Bim block, Mcl1-Noxa inh, Mcl1 Bid PPI)
